Among all 360,000 compounds or so, about 25,000 (6.9%) were called active. Another 9% or so got no clear call; they are omitted. For the sample, actives were picked, then their nearest neighbours and some compounds at random. A number with no mark means an inactive call. The call rests on the fitted dose curve; in most records, active means well fitted inhibition curve with a large enough effect; inconclusive means small, poorly fitted or top-dose-only effect; inactive means flat fitted curve, though single readings scatter.
target: Luciferin 4-monooxygenase (Photinus pyralis) (UniProt P08659); assay: qHTS profiling assay for firefly luciferase inhibitor/activator using purifed enzyme and Km concentrations of substrates (counterscreen for miR-21 project); details: purified FLuc, luminescence inhibition; series mostly up to 57.5 µM; activity change, negative = inhibition: at the top concentration; further: nearly all actives have a fitted effect of over 55% in size;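 on activity change, negative = inhibition: plate controls were vehicle for no effect and reference inhibitor for full effect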
Sequence (P08659 whole entry, looked up): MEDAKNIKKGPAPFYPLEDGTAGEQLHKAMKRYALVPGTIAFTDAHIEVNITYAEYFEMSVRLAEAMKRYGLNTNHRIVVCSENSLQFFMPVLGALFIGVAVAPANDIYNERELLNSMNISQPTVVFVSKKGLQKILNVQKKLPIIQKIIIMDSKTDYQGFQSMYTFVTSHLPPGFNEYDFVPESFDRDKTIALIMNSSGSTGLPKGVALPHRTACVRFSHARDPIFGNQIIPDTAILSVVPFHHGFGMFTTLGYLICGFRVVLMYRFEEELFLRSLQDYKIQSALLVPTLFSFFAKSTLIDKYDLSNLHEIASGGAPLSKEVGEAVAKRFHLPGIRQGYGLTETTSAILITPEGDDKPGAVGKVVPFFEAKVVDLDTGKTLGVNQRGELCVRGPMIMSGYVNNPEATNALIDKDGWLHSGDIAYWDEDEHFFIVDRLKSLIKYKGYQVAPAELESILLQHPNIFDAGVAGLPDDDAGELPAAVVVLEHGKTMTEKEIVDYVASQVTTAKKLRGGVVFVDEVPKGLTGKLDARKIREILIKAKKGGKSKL
Text: MLPCN Grant: 1 R21 NS059478-01 (miR-21 grant) Assay Provider: NCGC NCGC Assay Overview: Firefly (Photinus pyralis) luciferase is one of the most commonly used transcriptional reporters for a number of reasons. It is considered one of the more dynamically responsive reporters -that is, responsive to changes in reporter transcription - as it requires no post-translational modifications and is enzymatically active directly after protein synthesis (Wood, 1998). Additionally, the half-life of the luciferase protein is short relative to other reporter-gene products (Wood, 1995). Whereas reporters with long half-lives potentially allow for increased signal due to accumulation of reporter-gene product, once accumulated in the cell, dynamic changes in reporter-gene expression may be difficult to detect(Fan and Wood, 2007; Almond et al., 2004). It has been shown that wild-type P. pyralis luciferase has a half-life of approximately […] hours in mammalian cells (Thompson et al., 1991). Firefly luciferase reporter-gene assays are also generally considered one of the most sensitive assay types (Wood, 1995; Wood, 1998). Although light produced in a bioluminescence reaction is of lower intensity than that produced during fluorescence emission, this is offset by little to no background light inherent to luminescent assays. Thus the luciferase reporter can be expressed at much lower levels than fluorescent proteins while still providing robust signal. # However, it was initially observed, in 1991, by Thompson et al., that compounds that resemble the substrates of firefly luciferase (FLuc) can act as competitive inhibitors of the enzyme, and that these compounds, upon interaction with luciferase in the cell, can actually stabilize the protein and increase its half-life. Accumulated intracellular FLuc protein can be measured as an increase in luminescence signal, upon addition of detection reagents (which contain high concentrations of FLuc substrates) commonly used in high-throughput screening. In cell-based reporter gene assays that use FLuc as the reporter gene to quantitate the potential influence of a given compound against the target biology, this apparent increase in luminescence can mistakenly be interpreted as identification of a compound that is active against the target of interest. This is the case for the miR-21 FLuc reporter gene assay used to identify inhibitors of the miR-21 pathway (PubChem AID 2289) - compounds of interest will inhibit miR-21 biogenesis/expression or activity, and are identified by causing an increase in luminescence, due to increased FLuc translation. However, FLuc inhibitory compounds that stabilize the FLuc protein will give an identical read-out, making it difficult to distinguish compounds that are active against the target from those active against FLuc. Previous profiling work to determine the prevalence of compounds that affect FLuc enzymatic activity (PubChem AID 411) identified that ~3% of the MLSMR library (then at ~72K) inhibited FLuc. […] Since the MLSMR had grown to ~350K compounds, and since it was expected that a significant percentage of compounds found active in the miR-21 FLuc assay would be FLuc inhibitors, the library was screened for activity against FLuc using a biochemical assay of purified FLuc and KM concentrations of FLuc substrates (D-luciferin and ATP).
NCGC Assay Protocol Summary: Reagents: 50mM Tris acetate, pH 7.5; 10mM Mg acetate; 10uM D-luciferin (Sigma #L9504); 10uM ATP; 0.01% Tween-20; 0.05% BSA; 10nM P. pyralis luciferase (Sigma #L9506) Control compounds used were two known firefly luciferase inhibitors (compounds (2) and (5) in Auld et al., 2010), and DMSO. […]

| Structure (SMILES) | Potency | activity change, negative = inhibition |
| --- | --- | --- |
| O=C(Nc1cccc(-n2cnnn2)c1)c1cccnc1 | – | -1.84% |
| CCC(C)c1ccc(NC(=S)N2CCCC2)cc1 (stereo not given) | 15.1 µM (active) | – |
| CCOc1ccc(CNC(=O)c2ccc3c(c2)nnn3C2CCCC2)cc1 | – | -17% |
| Cc1ccccc1Nc1nc(-c2cccnc2)cs1 | 6.01 µM (active) | – |
| COc1ccc(N(Cc2ccccc2)S(=O)(=O)c2cccc(C(=O)O)c2)cc1 | – | 1.17% |
| COc1ccc(-c2nn(CC(=O)NC3CCCC3)c3c2cnc2ccc(F)cc23)cc1 | – | 5.55% |
| CC(=O)Nc1ccc(S(=O)(=O)NC(C)C(=O)OCCOc2ccc(F)cc2)cc1 (stereo not given) | – | -1.3% |
| O=C(c1ccccc1)N1CCN(c2ccc([N+](=O)[O-])c(NCc3ccco3)c2)CC1 | – | 0.947% |
| COc1ccc(NC(=O)N2CCCC(C(=O)Nc3ccccc3OC)C2)cc1 (stereo not given) | – | 0.703% |
| Cc1ccc(S(=O)(=O)N2CCC(C(=O)Nc3cc(C)ccc3C)CC2)cc1 | – | -1.47% |
| O=C(Nc1ccc(Cl)cc1)Nc1nnc(/C=C/c2ccccc2)s1 | – | -2.18% |
| C=CC(=O)OCCOCCOCCOCCOC(=O)C=C | – | 3.63% |
| COc1ccc(-n2cnnc2SCC(=O)Nc2cccc([N+](=O)[O-])c2)cc1 | – | -0.116% |
| Cc1ccc(Nc2nc(CSc3nnc(-c4ccncc4)n3-c3ccccc3C)cs2)cc1 | 21.3 µM (active) | – |
| CCOc1ccc(OCC)c(Nc2nc3ccccc3n3nnnc23)c1 | – | -4.04% |
| CC(C)CNC(=S)Nc1ccc(F)cc1 | – | 4.61% |
| Cc1cc([N+](=O)[O-])ccc1NC(=O)C1CCCO1 (stereo not given) | – | -6.26% |
| CCc1cc2c(cc3c(=O)n(CC(=O)N4CCN(c5cc(Cl)ccc5C)CC4)ncn32)s1 | – | -1.68% |
| COc1ccc(CC(=O)Nc2sc(Cc3ccccc3)c(C)c2C(N)=O)cc1 | – | 3.91% |
| Cc1ccc(C(=O)COc2cccc(NC(=O)c3ccco3)c2)cc1 | 23.9 µM (active) | – |
| Cc1csc(=O)n1CCC(=O)OCC(=O)NNC(=O)c1ccc(Br)cc1 | – | 2.67% |
| COC(=O)c1ccccc1NC(=O)c1ccc(COc2ccccc2Cl)o1 | – | 0.735% |
| Cc1ccc(-c2nn3c(=O)cc(CN4CCN(C(=O)Nc5cccc(C(F)(F)F)c5)CC4)nc3s2)cc1 | – | 1.5% |
| COc1cc(C(=O)NN(CCC#N)C2=NS(=O)(=O)c3ccccc32)cc(OC)c1OC | – | 3.16% |
| COc1ccc2[nH]c3c(c2c1)CCN(C(=O)CCC1CCCC1)C3c1ccc(F)cc1 (stereo not given) | – | -0.437% |

| Structure (SMILES) | Potency | activity change, negative = inhibition |
| --- | --- | --- |
| Cc1noc(NS(=O)(=O)c2ccc(NC(=O)c3oc4ccc(F)cc4c3C)cc2)c1C | 15.1 µM (active) | – |
| Cc1ccc(NC(=O)CSc2nc(CSc3ccc(C)cc3)cc(=O)[nH]2)cc1 | 21.3 µM (active) | – |
| COc1ccc2oc(=O)c(-c3cn4c(n3)sc3cc(OC)ccc34)cc2c1 | – | -17.1% |
| C/C(=N\NC(=O)c1cccnc1)c1ccc(-c2ccccc2)cc1 | – | 0.0468% |
| COc1ccc(CCN2C(=O)c3oc4cc(C)cc(C)c4c(=O)c3C2c2ccccc2F)cc1OC (stereo not given) | – | -13.9% |
| COC(=O)c1ccc(NS(=O)(=O)c2cc3c4c(c2)C(C)C(=O)N4CCC3)cc1 (stereo not given) | – | -0.997% |
| O=C(Nc1ccccc1C(F)(F)F)c1cc(-c2ccc(O)cc2)on1 | 26.9 µM (active) | – |
| CC(=O)N/N=C/c1cc2c(cc1[N+](=O)[O-])OCO2 | – | 0.319% |
| CCOC(=O)c1cc(C)sc1NC(=O)C1CCC1 | – | 1.17% |
| C/C(=N\NC(=O)c1ccc(NS(=O)(=O)c2cccs2)cc1)c1ccc2ccccc2c1 | 19 µM (active) | – |
| Nc1nonc1C(=O)NCCc1ccccc1 | – | -0.421% |
| CCOc1ccc(/C=N/NC(=O)CSc2ccccn2)cc1O | – | -2.26% |
| Nc1nnn(CC(=O)N/N=C/c2ccc(O)cc2)n1 | – | -1.83% |
| NS(=O)(=O)c1cc(C(=O)NCCOc2ccccc2)c(Cl)cc1Cl | – | -0.907% |
| Cc1nc(-c2ccccc2)sc1-c1nnc(C2CC2)o1 | 15.1 µM (active) | – |
| CN(C)c1nnnn1-c1ccc(Cl)cc1 | – | -2.83% |
| COCCNC(=O)CSc1c(C)cnc2c1c(=O)n(C)c(=O)n2C | – | -1.51% |
| Cc1ccc(NC(=O)Cn2c(=O)n(-c3ccccc3)c(=O)c3c4c(sc32)CCCC4)cc1 | – | 2.01% |
| Cc1cccc(NC(=O)Cn2c(=O)n(CCC(C)C)c(=O)c3cccnc32)c1 | – | -4.8% |
| CC(NC(=O)CN(C)S(=O)(=O)c1ccc(F)cc1)C1CC2CCC1C2 (stereo not given) | – | 6.14% |
| Cc1ccc2nc(COc3ccccc3NC(=O)Nc3ccc(F)c(Cl)c3)cc(=O)n2c1 | – | -18.2% |
| Cc1cc2c(cc1S(=O)(=O)CCC(=O)Nc1ccc(OC(F)(F)F)cc1)OCC(=O)N2 | – | -15.7% |
| Cc1cccc(NC(c2cccc(F)c2)c2ccc3ccc(C)nc3c2O)n1 (stereo not given) | – | -0.966% |
| Cn1nccc1NC(=O)CC(CC(=O)O)c1ccccc1 (stereo not given) | – | -0.627% |
| N=C1C(c2nc3ccccc3s2)=C(O)CN1NC(=O)c1ccc([N+](=O)[O-])cc1 | 13.5 µM (active) | – |
